Assay results taken from PubChem BioAssay (NCI).
Several values for one entry are separate records, joined by “and”; a condition that tells them apart may be missing. Equal entries are not always repeated. Compounds without any hit were thinned out: in the full panel of roughly 79,000, 15% have a hit. Activity calls are given as the source filed them. Rule as the data show it: active = growth inhibition above about 70%; inactive = the rest.

What was measured:
[1] = NCI Yeast Anticancer Drug Screen. Data for the rad50 strain (AID 155);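 also: 0% = growth of vehicle-only cultures of the same strain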; settings: S. cerevisiae rad50 strain growth inhibition, hits give high values; at 50.0 µM unless noted
Summary of the method: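 DNA repair mutant yeast, compound exposure, growth read-out; inhibition is taken relative to vehicle.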

[2] = NCI Yeast Anticancer Drug Screen. Data for the mec2-1 strain (AID 157); settings: S. cerevisiae mec2-1 strain, hits give high values; at 50.0 µM unless noted
Summary of the method: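 Each compound was tested on mec2-1 yeast, a strain altered in DNA damage repair or cell cycle control. Growth inhibition is reported relative to vehicle.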

[3] = NCI Yeast Anticancer Drug Screen. Data for the sgs1 mgt1 strain (AID 161);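 also: 0% = growth of cultures given vehicle only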; settings: S. cerevisiae sgs1 mgt1 strain, hits give high values; at 50.0 µM unless noted
Summary of the method: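 Read-out: growth inhibition vs vehicle controls. Cells: mutant yeast strain deficient in DNA damage repair.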

[4] = NCI Yeast Anticancer Drug Screen. Data for the cln2 rad14 strain (AID 165);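 also: 0% = growth equal to vehicle treated cultures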; settings: S. cerevisiae cln2 rad14 strain, hits give high values; at 50.0 µM unless noted
Summary of the method: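 Test compounds were added to cln2 rad14 yeast cultures; inhibition of growth was then determined by comparison with vehicle treatment.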

[5] = NCI Yeast Anticancer Drug Screen. Data for the bub3 strain (AID 167); settings: S. cerevisiae bub3 mutant strain, hits give high values; at 50.0 µM unless noted
Summary of the method: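 In this screen, a yeast mutant lacking normal mitotic checkpoint function is challenged with compound. Relative growth versus vehicle gives the inhibition value.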

[6] = NCI Yeast Anticancer Drug Screen. Data for the mlh1 rad18 strain (AID 175); settings: S. cerevisiae mlh1 rad18 strain growth inhibition, hits give high values; at 50.0 µM unless noted
Summary of the method: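 Inhibition values reflect reduced growth of mutant yeast versus vehicle-treated controls following compound exposure; the mutations affect DNA damage repair.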

Measured: growth inhibition

Cc1ccc(N2CCC(O)C2)cc1 (stereo not given)
inactive: [1] -19.4% | [2] -8.5% | [3] -7.05% | [4] 4.95% | [5] -8.4% | [6] -25.9%

CCCCCCCCCC(=O)N1CCCC(C)C1 (stereo not given)
active: [1] 99.5% | [2] 99.7% | [3] 99.6% | [4] 98.7% | [5] 99.2% | [6] 99.5%

CC(=O)OCC(C)O (stereo not given)
inactive: [1] 28% | [2] -9.7% | [3] 14.3% | [4] -0.3% | [5] 1.2% | [6] 2%

C(/C=N/NC1=NCCN1)=N\NC1=NCCN1
inactive: [1] 42% | [2] 18.1% | [3] 28.4% | [4] 2.85% | [5] 36.6% | [6] 41.5%

CC(=O)C1=CCCCC1
inactive: [1] 6.1% | [2] -2.8% | [3] -3.3% | [4] 11.7% | [5] 14.7% | [6] -7.8%

COc1cc2c(c3oc4c(O)cccc4c(=O)c13)CC(C(C)(O)CO)O2 (stereo not given)
inactive: [1] 24.2% | [2] -11.6% | [3] -23.4% | [4] -9.25% | [5] -42.8% | [6] -33.6%

CS(=O)(=O)CS(C)(=O)=O
inactive: [1] 18.9% | [2] 6.15% | [3] 8.2% | [4] 14.5% | [5] 0.25% | [6] 27.9%

Nc1nc(CC2(O)CCCCC2)cc(-c2ccccc2)n1
inactive: [1] 49% | [2] 29.6% | [3] 21.1% | [4] 55.2% | [5] 45.5% | [6] 44.8%

COc1ccccc1NC(=O)c1ccccc1
inactive: [1] 23.2% | [2] 11.3% | [3] 4.95% | [4] -9.25% | [5] 2.75% | [6] 16.1%

Cc1ccc2oc3c(ccc(=O)n3C)c(=O)c2c1
inactive: [1] 28.6% | [2] 7.1% | [3] -17.6% | [4] -22.1% | [5] -35.5% | [6] -59.3%

CCOC(=O)C(C#N)=C(C)C
inactive: [1] -12.6% and 26.9% | [2] 7.8% and 2.75% | [3] -2.55% and 17% | [4] -19.1% and -1.1% | [5] 0.65% and -13.8% | [6] 20.4% and 17.1%

CCN(CC)CCCCCCNc1cc(OC)c(OC)c2c(C)ccnc12
inactive: [1] 23.6% | [2] 18.1% | [3] 5.6% | [4] -14.4% | [5] -1.8% | [6] 28.2%

COc1cc(N(Cc2ccc3nc(OC)c(OC)nc3c2)Cc2ccc3nc(OC)c(OC)nc3c2)cc(OC)c1OC
inactive: [1] -29.8% | [2] -23.6% | [3] -19.4% | [4] -6.4% | [5] -20.4% | [6] -14.6%

CCOC(=O)O/C(=C\c1ccc(OC)cc1)c1c(OC(=O)OCC)n(C(=O)OCC)c2ccccc12
inactive: [1] -13.1% | [2] -4.3% | [3] 7% | [4] 9.95% | [5] 12.7% | [6] 4.05%

CC(C)(O)CCNc1ncnc2c1ncn2C1OC(CO)C(O)C1O (stereo not given)
inactive: [1] 2% | [2] -1.75% | [3] 9.7% | [4] -6.8% | [5] 13.9% | [6] 13.8%

C/C(=N\NC(=O)c1ccncc1)c1cc(Cl)ccc1Cl
inactive: [1] 2.9% | [2] 5.4% | [3] 4.65% | [4] 8.15% | [5] 0.35% | [6] 8.7%

O=C1CCC(=O)N1N1C(=O)CCC1=O
inactive: [1] -9.65% | [2] -24.2% | [3] -10.4% | [4] 7.05% | [5] -23.2% | [6] 3.35%

CCOC(=O)/C(F)=C/c1ccc(C#N)cc1
inactive: [1] 29.3% | [2] -19.9% | [3] -4.25% | [4] 3.7% | [5] 8.35% | [6] 15.8%

O=C(O)CCCl
inactive: [1] -8.95% and -10.8% | [2] 7.65% and -16.2% | [3] 25.1% and -18.3% | [4] -27.1% and -34.2% | [5] -6.1% and -0.9% | [6] 29.3%

CCOC(Cn1ccc[n+]1CC(=O)c1ccccc1)OCC
inactive: [1] 0.9% | [2] -5.25% | [3] -10.8% | [4] -21.6% | [5] -5.75% | [6] 9.1%
